The panel holds about 79,000 compounds, 15% with a hit somewhere; the sample as a whole holds those more often. A number with no mark means an inactive call. Calls of active or inactive are those of the source. Cut-off read from the data, not from the text of the source: active = growth inhibition above about 70%; inactive = the rest.
Key:
[1] = NCI Yeast Anticancer Drug Screen. Data for the rad50 strain (AID 155);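 note: 0% = growth of vehicle-only cultures of the same strain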; details: S. cerevisiae rad50 strain growth inhibition, hits give high values
How it was run: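 Vehicle-treated cultures provide the reference for the growth inhibition reported for compound-exposed, repair-deficient yeast.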

[2] = NCI Yeast Anticancer Drug Screen. Data for the mec2-1 strain (AID 157); details: S. cerevisiae mec2-1 strain, hits give high values
How it was run: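 Mutant yeast (mec2-1) grown with compound; growth inhibition relative to vehicle control reported.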

[3] = NCI Yeast Anticancer Drug Screen. Data for the sgs1 mgt1 strain (AID 161);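 note: 0% = growth of cultures given vehicle only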; details: S. cerevisiae sgs1 mgt1 strain, hits give high values
How it was run: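 Yeast cells carrying a defined DNA-repair defect were exposed to test compounds. Growth inhibition was measured relative to vehicle-treated controls.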

[4] = NCI Yeast Anticancer Drug Screen. Data for the cln2 rad14 strain (AID 165);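 note: 0% = growth equal to vehicle treated cultures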; details: S. cerevisiae cln2 rad14 strain, hits give high values
How it was run: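 Readout is yeast growth inhibition versus vehicle-treated controls, using a strain with cln2 and rad14 alterations exposed to compound.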

[5] = NCI Yeast Anticancer Drug Screen. Data for the bub3 strain (AID 167); details: S. cerevisiae bub3 mutant strain, hits give high values
How it was run: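 Mutant yeast screening strain plus compound; vehicle-treated cultures serve as the 0% inhibition reference.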

[6] = NCI Yeast Anticancer Drug Screen. Data for the mlh1 rad18 strain (AID 175); details: S. cerevisiae mlh1 rad18 strain growth inhibition, hits give high values
How it was run: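 Genetically defined yeast (DNA repair-deficient) exposed to compounds; growth inhibition determined relative to vehicle.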

[7] = at 5.0 µM (retest, dose inferred, filed as 0.5)
[8] = at 50.0 µM (retest, dose inferred, filed as 5.0)

Structure (SMILES)	growth inhibition [1, 7]	growth inhibition [1, 8]	growth inhibition ([1]; at 50.0 µM)	growth inhibition [2, 7] [%]	growth inhibition [2, 8]	growth inhibition ([2]; at 50.0 µM)	growth inhibition [3, 7] [%]	growth inhibition [3, 8]	growth inhibition ([3]; at 50.0 µM)	growth inhibition [4, 7] [%]	growth inhibition [4, 8]	growth inhibition ([4]; at 50.0 µM)	growth inhibition [5, 7] [%]	growth inhibition [5, 8]	growth inhibition ([5]; at 50.0 µM)	growth inhibition [6, 7] [%]	growth inhibition [6, 8]	growth inhibition ([6]; at 50.0 µM)
O=S(=O)(O)O.[Pt].c1ccc([PH+](c2ccccc2)c2ccccc2)cc1.c1ccc([PH+](c2ccccc2)c2ccccc2)cc1.c1ccc([PH+](c2ccccc2)c2ccccc2)cc1	23%	95% (active)	93.8% (active)	13	94% (active)	98.1% (active)	9	94% (active)	94.3% (active)	8	97% (active)	97.8% (active)	-7	92% (active)	96.7% (active)	39	95% (active)	95.2% (active)
O=C(O)c1ccccc1[Se][Se]c1ccccc1C(=O)O	50%	73% (active)	21.1%	26	56%	10.8%	53	67%	15.9%	31	46%	8.05%	49	70% (active)	34.1%	56	74% (active)	74.5% (active)
CCC1CCCCN1CC(C(C)=O)C(c1ccccc1)c1c(O)c2ccccc2oc1=O (configuration not stated)	13%	13%	78.2% (active)	0	0%	64.8%	5	5%	79.3% (active)	-6	-6%	72.5% (active)	6	6%	71.3% (active)	7	7%	75.3% (active)
CCCCN(C)CC(C(C)=O)C(c1ccccc1)c1c(O)c2ccccc2oc1=O (configuration not stated)	32%	32%	80.4% (active)	18	18%	78.4% (active)	11	11%	82.3% (active)	6	6%	80.2% (active)	15	15%	81.5% (active)	22	22%	85.8% (active)
OC(c1ccc(Cl)cc1)C(Cl)(Cl)Cl (configuration not stated)	6%	98% (active)	97.6% (active)	0	98% (active)	96.8% (active)	-1	35%	81.2% (active)	1	96% (active)	77.8% (active)	-8	99% (active)	95.3% (active)	3	97% (active)	97.5% (active)
FC(F)(F)C1(C(F)(F)F)O[Te]2(OC1(C(F)(F)F)C(F)(F)F)OC(C(F)(F)F)(C(F)(F)F)C(C(F)(F)F)(C(F)(F)F)O2	10%	79% (active)	63.7%	10	89% (active)	96.3% (active)	23	86% (active)	95.5% (active)	14	84% (active)	90.2% (active)	20	96% (active)	89.2% (active)	11	91% (active)	92% (active)
CC1C2C=CC1C(c1c3ccc(=O)c(O)c-3oc3c(O)c(O)ccc13)C2C(=O)O (configuration not stated)	11%	33%	17%	-1	10%	47.8%	2	33%	53%	-23	0%	-35.2%	9	37%	-8.35%	7	35%	8.3%
CCC1(O)C(=O)OCc2c1cc1n(c2=O)Cc2cc3ccc(C#N)cc3nc2-1 (configuration not stated)	71% (active)	57%	51%	11	-6%	-20.8%	11	-132%	-30.6%	10	-5%	-16.7%	-6	-63%	-4.05%	10	-9%	-15.6%
CCOC(=O)/C(=C\c1ccc(C(=O)OC)cc1)[Se]c1ccccc1	13%	54%	74% (active)	6	26%	40.8%	-3	53%	64.3%	3	44%	51.7%	18	53%	38.4%	-11	64%	58.8%

Reference: PubChem BioAssay (NCI)
